Screening data: PubChem BioAssay, Johns Hopkins Ion Channel Center
Only some compounds are listed: those with a hit (about 3.5% of all), similar ones and a draw of the others.
Kir21 block: inhibitors of mouse Kir2.1 inward-rectifier potassium channel | B-score at 10 µM | AID 1672 | HEK293-Kir2.1, FluxOR thallium flux fluorescence; stronger effect = lower value | P35561 | 0.85% of 310,000 active;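 active = fluorescence ratio B-score at or below minus 3 SD of library scores, with starting-brightness B-score within 2 SD, cut at about -4.2 in these data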;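 note: channel flux triggered by added potassium and thallium sulfate stimulus; B-score of peak minus minimum fluorescence over baseline after thallium stimulus; more negative B-score means stronger Kir2.1 block with less thallium influx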
TMEM16A inh: inhibitors of mouse TMEM16A calcium-activated chloride channel | Q8BHY3 | HEK293 TMEM16A/YFP iodide influx fluorescence, ionomycin | normalized B-score (activity score, 25-100; higher = stronger inhibition) at 10 µM | 1.2% of 310,000 active;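 active = ratio plate-corrected score three or more library SD toward inhibition, starting fluorescence score within five deviations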;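 note: score derived from kinetic fluorescence span divided by baseline fluorescence per well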
KCNK3 inh: human KCNK3 channel inhibition, primary screen; 0.84% of 340,000 active; O14649; CHO-KCNK3 thallium flux, FluxOR fluorescence; stronger effect = lower value; AID 602410; B-score at 10 µM;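 active = B-score under library mean minus 4 SD, starting fluorescence ratio at most library mean plus 5 SD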;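 note: more negative B-score means stronger inhibition of thallium flux through KCNK3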
ANO1 activ: activates or potentiates the mouse TMEM16A chloride channel | 0.3% of 340,000 active | Q8BHY3 | B-score at 10 µM | HEK293 TMEM16A/YFP-H148Q/I152L, iodide quench fluorescence; stronger effect = lower value;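 active = fluorescence-ratio B-score plate-corrected deviation score at least 3 library SD below zero, with starting fluorescence score within 5 deviations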;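 note: channel opened by trigger with iodide after compound preincubation; score built on the fluorescence ratio of max minus min over baseline; more negative score means more quench and so TMEM16A activation or potentiation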
KCNK9 block: inhibitors of human KCNK9 two-pore domain potassium channel; 1.2% of 310,000 active; Q9NPC2; HEK293 KCNK9, FluxOR thallium flux fluorescence; stronger effect = lower value; B-score at 10 µM;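 active = ratio B-score over 3 SD below the library mean, with starting fluorescence within 5 SD of its mean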;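 note: negative B-score means less thallium flux so channel inhibition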
Target sequence (Q9NPC2 whole entry, looked up, the tested form may be a part): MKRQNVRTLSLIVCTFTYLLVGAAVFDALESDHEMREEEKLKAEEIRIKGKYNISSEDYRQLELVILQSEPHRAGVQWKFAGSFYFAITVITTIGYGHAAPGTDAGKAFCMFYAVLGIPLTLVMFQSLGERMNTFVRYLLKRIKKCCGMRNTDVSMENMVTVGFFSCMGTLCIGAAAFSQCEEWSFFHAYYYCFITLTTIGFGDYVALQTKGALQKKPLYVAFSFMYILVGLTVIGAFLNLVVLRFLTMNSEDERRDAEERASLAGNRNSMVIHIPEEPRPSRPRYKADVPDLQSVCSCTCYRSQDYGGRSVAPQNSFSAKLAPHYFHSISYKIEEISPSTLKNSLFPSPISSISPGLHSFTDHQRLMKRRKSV
KCNK3 confirm: confirmation of human KCNK3 two-pore domain potassium channel inhibitors | shares compounds with KCNK3 inh | CHO-KCNK3 thallium flux, FluxOR fluorescence; 0% buffer, 100% carvedilol maximal block | ratio percent of control, % at 10 µM | 99% of 2,400 active;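 active = ratio percent of control, averaged over triplicates, above buffer control mean plus 5 SD, cut at about 64% in these data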;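 note: ratio is the fluorescence rise from min to max over baseline after thallium stimulus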
KCNK3 noninduced: KCNK3 inhibitor counter-screen hit in non-induced cells | shares compounds with KCNK3 inh | AID 651747 | thallium flux ratio (lower = more inhibition) at 10 µM | 40% of 2,400 active | non-induced KCNK3 parental cells, FluxOR thallium flux; stronger effect = lower value;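 active = thallium flux ratio, averaged over three wells, more than 5 SD below the buffer control mean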;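 note: host cells are CHO cells without KCNK3 induction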
Hits are given with their value; n = inactive; x = no result given.

SMILES	Kir21 block	TMEM16A inh	KCNK3 inh	ANO1 activ	KCNK9 block	KCNK3 confirm	KCNK3 noninduced
CCOc1ccc(C2C(C#N)=C(N)SC(N)=C2C#N)cc1OCC	n	n	-11.8	n	n	108.3	0.154
Cc1ccc(C)c(Nc2cc(C(=O)NCc3cccnc3)c3ccccc3n2)c1	n	n	-8.9	n	-7.9	87	n
CC1(C)C=C(c2ccc(O)cc2)CC(C)(C)N1	n	n	n	n	n	x	x
COc1cc(C)ccc1OCCOc1c(C)cc(Cl)cc1Cl	n	n	n	n	n	x	x
O=C(N/C=C/c1ccco1)Nc1cccc(Cl)c1	n	n	-9.32	n	n	93.7	0.143
Cc1c(C(C)(C)C)sc(=NC(=O)c2ccccc2O)n1C	n	n	-9.7	n	n	65	n
CC1CCc2ccccc2N1C(=O)c1cccs1 (stereo not drawn)	n	n	-8.91	n	n	69.0	n
O=C1OC[C@H](Cc2ccc3c(c2)OCO3)/C1=C\c1ccc2c(c1)OCO2	n	25	-9.7	n	n	133	n
O=C(CNCCN1CCOCC1)Nc1ccccc1Sc1ccccc1	n	n	n	n	n	x	x
COc1ccc(C)cc1NC(=O)c1ccc(S(=O)(=O)N2CCCCC2)cc1	n	n	-9.65	n	n	106.3	0.156
Cc1ccc(C(C)C)c(OCCNS(C)(=O)=O)c1	n	n	n	n	n	x	x
O=C(CSc1nc2c(c(=O)[nH]1)CN(Cc1ccc(F)cc1)CC2)Nc1ccc(F)cc1	n	n	n	n	n	x	x
O=C1C2C3C=CC(C4CC34)C2C(=O)N1/N=C/c1cccs1 (stereo not drawn)	n	n	n	n	n	x	x
CCCN1C(=O)c2cc(C(=O)NC3CCCCCC3)ccc2C1O (stereo not drawn)	n	n	-18	n	n	82	n
CCC(C)(C)n1nnnc1C(c1ccccc1)N1CCc2ccccc2C1 (stereo not drawn)	n	n	-9.4	n	n	110	n
Cc1ccc(NC(=O)c2ccc(F)cc2)cc1S(=O)(=O)N1CCCCCC1	n	n	-10.8	n	n	101.0	n
COc1ccc(CCN2C(=S)N(C)C(=O)C2CC(=O)Nc2ccc(OC)cc2)cc1 (stereo not drawn)	n	n	-9.2	n	n	86	0.15
COc1ccc(NC(=O)N/C=C/c2ccco2)cc1	n	n	n	n	n	x	x
Cn1c(-c2c(N)n(CCCc3ccccc3)c3nc4ccccc4nc23)nc2ccccc21	n	x	-9.2	n	n	126	0.15
C#CCOc1ccccc1CNc1ccccc1	n	n	n	n	n	x	x
Cc1nc2cc(C(=O)N3c4ccccc4CC3C)ccc2s1 (stereo not drawn)	n	n	n	n	n	x	x
CC(C)N(C(=O)[C@H]1CC(CC(=O)NCc2cccc(C(F)(F)F)c2)C(=O)N2CCc3c([nH]c4ccccc34)[C@]12C)C(C)C (stereo partly drawn)	x	x	n	x	x	x	x
CCOC(=O)N1CCN(C(=O)c2cc(COc3cccc(C(F)(F)F)c3)on2)CC1	n	n	n	n	n	x	x
CC(=O)c1ccc(NC(=O)CCOc2cc(C)ccc2C)cc1	n	n	n	n	n	x	x
Cc1sc2ncnc(N3CCC(C(=O)NNC(=O)COc4ccc(Cl)cc4)CC3)c2c1C	x	x	n	n	x	x	x
SMILES	Kir21 block	TMEM16A inh	KCNK3 inh	ANO1 activ	KCNK9 block	KCNK3 confirm	KCNK3 noninduced
COc1ccc(C2=Nc3ccc(C)cc3C(c3ccccc3)N2CC(=O)NN)cc1 (stereo not drawn)	n	n	n	n	n	x	x
O=C(Nc1cccc(NC(=O)c2ccccc2Cl)c1)c1ccc(F)cc1	n	n	-9.3	n	n	95	n
CCN(CC)CCNC(=O)c1ccc(NC(=O)c2cn(-c3ccc(F)cc3)nc2-c2cccc(OC)c2)cc1	-5.5	n	-9	n	n	111	0.15
O=C(OC(c1ccccc1)c1nccc2ccccc12)c1ccccc1 (stereo not drawn)	x	x	-11	n	x	105	0.14
CN1c2ccccc2-c2nc3ccccc3n2C1c1ccccn1 (stereo not drawn)	n	n	-9.7	n	n	95	n
CCc1nc(SCC(=O)c2ccccc2)c2ccccc2n1	n	n	-9.44	n	n	87.7	n
Cc1ccc(SCC(=O)N2c3ccccc3Sc3ccccc32)cc1	n	100	-9.58	n	n	104.7	0.157
COc1ccc(-c2n[nH]c(C)c2-c2ccc(Cl)cc2)c(O)c1	n	n	n	n	n	x	x
